Data on 28 compounds can be found in PubChem BioAssay (NCI).

Common to all, as to experiment: NCI-60 one-dose screen, 48 h (100 = growth as untreated, 0 = no growth, -100 = all killed)
What all share (details): 10 µM unless noted

Experiment [1] deals with RPMI-8226 leukemia.
For experiment [2], the system named is OVCAR-8 ovarian.
Experiment [3] relates to OVCAR-5 ovarian.
In experiment [4] the test system is OVCAR-4 ovarian.
For experiment [5], the system named is IGROV1 ovarian.
The test system of experiment [6] is OVCAR-3 ovarian.
The subject of experiment [7] is HS 578T breast.
For experiment [8], the system named is NCI/ADR-RES ovarian.
The test system of experiment [9] is T-47D breast.

Each structure is given as a SMILES string. Compounds without any hit were thinned out: in the full panel of roughly 83,000, 20% have a hit.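 Note: values are percent growth. 100 is the growth of untreated cells, values between 100 and 0 indicate rising inhibition; between -100 and 0 indicates cell death.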 Values without a mark were called inactive. Calls of active or inactive are those of the source. How the source made its calls: active means growth percent below 10; inactive means the rest.

Regarding `O=C(/C=C/c1ccc(C(F)(F)F)cc1)c1ccc(Nc2nc(NCCO)nc(Nc3ccc(Cl)cc3)n2)cc1`, the growth was 6.67% (active) in [1]; 52.6% in experiment [2]; 97.3% in experiment [3]; 42.2% in experiment [4]; 83.5% in experiment [5]; 27.1% in [6]. Moreover, the growth in [7] was 72.4%; in [8], 78.7%; in experiment [9] it was 24.2%.
In the case of `Clc1ccc(COc2ccc(Nc3ncnc4onc(-c5ccccc5)c34)cc2)cc1`, the growth is 74.8% in experiment [1]; 92.2% in experiment [2]; 92.8% in [3]; 7.69% (active) in experiment [4]; 83.4% in experiment [5]; 92.8% in experiment [6]. The figures for the growth in experiment [7], in [8] and in experiment [9] were 82.1%, 77% and 77%, respectively.
For the compound `Cc1ccc(N=NC2C(=O)N(c3ccc(Cl)cc3)N(c3ccc(Cl)cc3)C2=O)cc1`, the growth in experiment [1] was 78.1%; in experiment [2], 98.2%; in [3] it was 99.8%; in [4] it was 102%; in experiment [5], 95.8%; in experiment [6], 93.3%. The results for the growth in [7], in experiment [8] and in [9] were 102%, 98.9% and 83.2%, respectively.
For the compound `CNCCNc1nc2ccccc2c2c(=O)c3cc(OC)ccc3sc12`, the growth in experiment [1] is -17.2% (active); in experiment [2], 26.3%; in [3], 70.8%; in experiment [4] it was 29.7%; in experiment [5], 42.8%; in [6] it was -40.7% (active). Further, the growth was 56% in [7], 51.5% in experiment [8] and -33.6% (active) in experiment [9].
As to `O=Cc1cc2ccccc2nc1Nc1nccs1`, the growth in [1] was 64%; in [2] it was 47.6%; in experiment [3], 85.6%; in experiment [4], 75.8%; in [5] it was 42.6%; in experiment [6], 55.2%. For the same compound, the results for the growth in [7], in experiment [8] and in experiment [9] were 91.9%, 77% and 77.5%, respectively.
`CN1C(=O)N(C)C2Nn3c(s/c(=C\c4ccc(Cl)cc4Cl)c3=O)=NC21` (configuration not stated): the growth was 80.2% in experiment [1]; 69.3% in experiment [2]; 63.5% in experiment [3]; 67.6% in experiment [4]; 60.5% in experiment [5]; 30.7% in experiment [6]. The growth in [7] is 66.9%; in experiment [8], 35.6%; in experiment [9], 69.7%.
As to `Cc1cccc2c(=O)c3c(sc12)c(NCCN)nc1ccccc13`, the growth in experiment [1] was -37.9% (active); in experiment [2], -25% (active); in experiment [3], -46.9% (active); in experiment [4] it was -24.4% (active); in [5], -70.1% (active); in [6], -89.6% (active). In addition, the results for the growth in [7], in experiment [8] and in experiment [9] were 37.1%, -45.5% (active) and -50.2% (active), respectively.
Turning to `Cc1ccc2sc3c(NCCCNCCO)nc4ccccc4c3c(=O)c2c1`, the growth in [1] is -16.5% (active); in experiment [2], 22.4%; in [3], 90.7%; in experiment [4] it was 60.4%; in experiment [5], 48.8%; in [6], 26.6%. Also, the growth in experiment [7] was 44.2%; in [8], 72.6%; in [9], -39.5% (active).
Take `Cc1sc2ncn(CC(=O)Nc3ccc(S(N)(=O)=O)cc3)c(=O)c2c1C`: the growth in experiment [1] is 106%; in [2], 96.5%; in experiment [3] it was 99.2%; in experiment [4], 108%; in [5], 102%; in experiment [6] it was 108%. Also, the growth was 95.8% in experiment [7], 105% in experiment [8] and 96.5% in [9].
Take `CCCCN1CCN(c2ccc3nc(-c4ccc5nc(-c6ccc(OCC)cc6)[nH]c5c4)[nH]c3c2)CC1`: the growth was -25.3% (active) in experiment [1]; 70.1% in [2]; 135% in experiment [3]; 55.2% in experiment [4]; 71.9% in experiment [5]; -18% (active) in experiment [6]. For the same compound, the growth in experiment [7] was 74.4%; in [8], 87.8%; in [9], 59.7%.
With `O=C(c1nc2ccccc2[nH]1)C1[C@@H](c2cccc(O)c2)C2CC3CCCCC3N2[C@@]12C(=O)Nc1cc(Cl)ccc12` (some centres not stated), the growth in experiment [1] was 4.43% (active); in experiment [2] it was 52.5%; in [3] it was 69.3%; in experiment [4], 34.4%; in experiment [5], 38.8%; in experiment [6], 42.5%. Moreover, the growth in [7] was 57.1%; in experiment [8], 85.2%; in [9], 34.3%.
With `COc1cc(C=C2C(=O)N(C)C(=O)N(C)C2=O)cc(CN2CCCCC2)c1O`, the growth was 104% in experiment [1]; 105% in [2]; 96.9% in experiment [3]; 103% in experiment [4]; 104% in experiment [5]; 105% in experiment [6]. For the same compound, the growth was 96% in experiment [7], 105% in experiment [8] and 90.2% in experiment [9].
On to `NCCOc1ccccc1/C=C1\c2ccccc2-c2ccc([N+](=O)[O-])cc21`, for which the growth in experiment [1] is -48.6% (active); in experiment [2] it was -38.7% (active); in [3], 22.3%; in experiment [4], 30.3%; in experiment [5], 23.8%; in experiment [6], -49.8% (active). Besides, the growth in experiment [7] is 26.3%; in [8], 23.5%; in experiment [9], 12.5%.
As for `O=C(/C=C/c1ccc(Cl)cc1)c1ccc(Nc2nc(NCCO)nc(N3CCOCC3)n2)cc1`, the growth was 12.3% in experiment [1]; 83.6% in experiment [2]; 101% in experiment [3]; 93% in experiment [4]; 84% in experiment [5]; 63.1% in experiment [6]. The growth in experiment [7] is 90.7%; in [8], 88.9%; in experiment [9] it was 67.1%.
For `COc1cc(/C=C2\CN(C)C/C(=C\c3cc(CN4CCCCC4)c(O)c(OC)c3)C2=O)cc(CN2CCCCC2)c1O`, the growth in [1] was 25.9%; in experiment [2], 39.2%; in [3] it was 38.8%; in experiment [4] it was 38.6%; in [5] it was 68.4%; in experiment [6] it was 7.74% (active). Further, the growth in experiment [7] was 81.9%; in experiment [8], 70.7%; in experiment [9] it was 67.2%.
Turning to `O=C1/C(=C/c2ccc(O)cc2)COc2ccc(O)cc21`, the growth in experiment [1] was 8.89% (active); in experiment [2] it was 108%; in experiment [3] it was 104%; in [4] it was 102%; in [5], 97.3%; in [6], 108%. The results for the growth in experiment [7], in experiment [8] and in experiment [9] were 98.5%, 98.7% and 103%, respectively.
As for `O=C1Nc2ccccc2/C1=C/c1cccs1`, the growth in experiment [1] is 93.7%; in experiment [2] it was 91.6%; in experiment [3], 95.5%; in [4], 37%; in [5], 72%; in experiment [6], 90.5%. For the same compound, the growth was 94.8% in [7], 91.8% in experiment [8] and -4.77% (active) in experiment [9].
For `Cc1ccc(NC2=CC(=O)C(=O)c3ccccc32)c(C)c1`, the growth is 56.7% in [1]; 27.9% in experiment [2]; 80.3% in experiment [3]; 48.1% in experiment [4]; 35.6% in experiment [5]; -15.6% (active) in [6]. The growth in [7] was 79.5%; in experiment [8] it was 15.6%; in [9], 22.9%.
As to `COc1cccc2c(=O)c3c(sc12)c(NCCCNCCO)nc1ccccc13`, the growth is 29.1% in experiment [1]; 49.8% in [2]; 77.8% in [3]; 42.4% in [4]; 26.2% in experiment [5]; 54.6% in [6]. For the same compound, the values for the growth in experiment [7], in experiment [8] and in [9] were 35.9%, 60.6% and 72.1%, respectively.
Turning to `CCCCN1CCN(c2ccc3nc(-c4ccc5nc(-c6ccc(C(F)(F)F)cc6)[nH]c5c4)[nH]c3c2)CC1`, the growth in [1] was -35.3% (active); in [2], -40.5% (active); in experiment [3], -89.2% (active); in [4] it was -84.2% (active); in [5], -82.3% (active); in experiment [6], -96.7% (active). The growth in [7] is -64.3% (active); in experiment [8], 54.8%; in experiment [9] it was -37.3% (active).
As to `O=C(/C=C/c1ccc(Cl)cc1)c1ccc(Nc2nc(NCCO)nc(Nc3ccc(Cl)cc3)n2)cc1`, the growth in experiment [1] was -3.49% (active); in experiment [2], 70.8%; in [3], 94.3%; in [4], 52.8%; in experiment [5], 80.1%; in experiment [6], 63.2%. For the same compound, the growth is 77.2% in [7], 84.6% in experiment [8] and 36.1% in experiment [9].
Take `COc1cc(C2CC(c3ccc(Nc4nc(NCCO)nc(N5CCOCC5)n4)cc3)=NN2c2cc(Cl)cc(Cl)c2)cc(OC)c1OC` (configuration not stated): the growth in [1] is 33.4%; in experiment [2] it was 48.8%; in experiment [3], 74.4%; in [4] it was 57.2%; in experiment [5], 55%; in [6], 56.9%. Also, the growth in experiment [7] was 22.6%; in experiment [8] it was 48.8%; in experiment [9], 41.4%.
For the compound `COc1cc(/C=C/C(=O)c2ccc(Cl)cc2)cc(CN2CCCCC2)c1O`, the growth is 50.9% in experiment [1]; 89.3% in [2]; 99.7% in experiment [3]; 76.7% in experiment [4]; 90.5% in experiment [5]; 93.8% in [6]. The growth in [7] was 85.4%; in experiment [8], 88.5%; in [9], 79.3%.
As to `COC(=O)/C(CCC=C(C)C)=C1\[C@@H](OC(C)=O)C[C@@]2(C)[C@H]1CC(=O)[C@H]1[C@@]3(C)CC[C@H](NCc4ccccc4)[C@@H](C)[C@@H]3CC[C@@]12C`, the growth was 49.5% in experiment [1]; 92.4% in experiment [2]; 95% in [3]; 80.7% in [4]; 73.4% in experiment [5]; 89.2% in experiment [6]. The growth in [7] was 73.7%; in experiment [8], 88.3%; in [9] it was 92.3%.
Consider `O=C1/C(=C/c2cccc(O)c2)COc2ccc(O)cc21`, for which the growth in experiment [1] was -10.6% (active); in experiment [2] it was 68.7%; in [3], 105%; in [4] it was 98.1%; in experiment [5] it was 78.1%; in experiment [6] it was 55.5%. Besides, the growth was 101% in experiment [7], 96.7% in experiment [8] and 86.8% in experiment [9].
For `Cc1cccc2c(=O)c3c(sc12)c(NCCCNCCO)nc1ccccc13`, the growth in [1] is -26.5% (active); in [2] it was 45.4%; in experiment [3] it was 74.4%; in [4], 54.3%; in experiment [5], 15.1%; in [6] it was 64.5%. For the same compound, the growth is 45.4% in experiment [7], 60.5% in [8] and 62.7% in [9].
For `CNCCNc1nc2ccccc2c2c(=O)c3cc(F)ccc3sc12`, the growth is -3.62% (active) in experiment [1]; 17.3% in experiment [2]; 86.4% in [3]; 49.1% in experiment [4]; 37.6% in experiment [5]; 40.4% in experiment [6]. The growth in experiment [7] is 56.9%; in [8] it was 62.4%; in experiment [9], -13.4% (active).
As to `COC(=O)/C(CCC=C(C)C)=C1\[C@@H](OC(C)=O)C[C@@]2(C)[C@H]1CC(=O)N[C@H]1[C@@]3(C)CCNC(=O)[C@@H](C)[C@@H]3CC[C@@]12C`, the growth is 97.8% in [1]; 98.3% in [2]; 102% in experiment [3]; 101% in experiment [4]; 105% in experiment [5]; 107% in experiment [6]. Also, the growth is 97.1% in [7], 106% in experiment [8] and 88.9% in experiment [9].
